# Records with an inconclusive call do not appear. Where a call stands in place of a potency, no number is given. Unmarked numbers belong to inactive results. Active and inactive are the calls of the source. Calls follow the shape of the full dose curve.
# Assay: p53 small molecule agonists, cell-based qHTS assay with rat liver microsomes (AID 1963578)
# Conditions: HCT-116 p53RE-bla, beta-lactamase ratio, 16 h; series mostly up to 66 µM
# From the text: U.S. Tox21 Program National Center for Advancing Translational Sciences [NCATS] Division of Preclinical Innovation [DPI] U.S. Environmental Protection Agency [EPA] National Institutes of Environmental Health Sciences [NIEHS] National Toxicology Program [NTP] U.S. Food and Drug Administration [FDA] Tox21 Assay Overview: p53, a tumor suppressor protein, is activated following cellular insult, including DNA damage and other cellular stresses. The activation of p53 regulates cell fate by inducing DNA repair, cell cycle arrest, apoptosis, or cellular senescence. The activation of p53, therefore, is a good indicator of DNA damage and other cellular stresses. […] The activation of the reporter gene under culture conditions can be detected by fluorescence intensity. This cell line was used to screen the Tox21 10K compound library in the condition of presence of rat liver microsomes and to identify agonists that activate the p53 signaling pathway after in vitro metabolic activation (Ooka et al., Archive of Toxicology 96:1975-1987, 2022).
# Tox21 Assay Protocol Summary: The p53RE-bla cells were dispensed at 4,000cells/3ul/well in 1536-well black-clear bottom plates. After the assay plates were incubated at 37 C, 5% CO2 incubator for 5 hours, 23 nL of compounds dissolved in DMSO, positive controls or DMSO only was transferred to the assay plate. Following compound addition, 3 uL of rat liver microsomes (Molecular Toxicology, Boone, NC) at final concentration of 0.5 mg/mL and 1uL of Beta-Nicotinamide adenine dinucleotide 2-phosphate (NADPH) at final concentration of 0.5 mg/mL were transferred to the assay plate. The plates were incubated at 37 C for 16 hours. 1 uL of LiveBLAzer detection mixture was added to each well and the plates were incubated at room temperature in the dark for 2 h.
SMILES,Potency,activation
C/C=C/C=C/COC(=O)C(C)C,inactive,–
CC(=O)OC(C)(C)Cc1ccccc1,inactive,–
O=[N+]([O-])c1ccc(F)c(Cl)c1,inactive,–
O=C(/C=C/c1ccccc1)OC/C=C/c1ccccc1,inactive,–
Clc1ccc2c(c1)CCc1cccnc1C2=C1CCNCC1,inactive,–
Cc1cc(C)c(O)c(C(C)(C)C)c1,inactive,–
CC1=C2[C@@H]([C@H](C)CC[C@H]2/C=C(\C)C(=O)O)[C@H](O)C1,inactive,–
CN(C)CCn1nnnc1SCC1=C(C(=O)O)N2C(=O)[C@@H](NC(=O)Cc3csc(N)n3)[C@H]2SC1,inactive,–
CCn1c2ccccc2c2cc([N+](=O)[O-])ccc21,inactive,–
CN1C(=O)N(c2ccccc2Br)Cc2cnc(Nc3ccc4c(c3)OCC(CO)O4)nc21 (stereo not given),inactive,–
CCCN(CCC)CCc1cccc2c1CC(=O)N2,inactive,–
COC(=O)[C@@H]1[C@H]2C[C@H]3c4[nH]c5ccccc5c4CCN3C[C@@H]2CC[C@@H]1O,inactive,–
Nc1nc(CC(=O)O)cs1,inactive,–
Cn1c(=O)[nH]c2ncn(C)c2c1=O,inactive,–
Cc1cc(S(=O)(=O)O)ccc1N=Nc1c(O)ccc2ccccc12,inactive,–
CO/N=C(\C(=O)N[C@@H]1C(=O)N2C(C(=O)O)=C(CSc3nc(=O)c(O)nn3C)CS[C@H]12)c1csc(N)n1,inactive,–
CC(=O)c1cnccn1,inactive,–
CCc1nccnc1C,inactive,–
O=c1[nH]cnc2ccccc12,inactive,–
O=C=NCc1cccc(CN=C=O)c1,–,0.266% [at 13.6 µM]

SMILES,Potency,activation
CN1[C@@H]2CC[C@H]1CC(OC(=O)c1c[nH]c3ccccc13)C2 (stereo not given in full),inactive,–
CCC(C)(CCCC(C)C)OC(C)=O (stereo not given),inactive,–
CC(C)(C)NSc1nc2ccccc2s1,inactive,–
C[C@@H]1C[C@H]2[C@@H]3CCC4=CC(=O)C=C[C@]4(C)[C@@]3(F)[C@@H](O)C[C@]2(C)[C@H]1C(=O)CO,inactive,–
N[C@@H](Cc1cc(I)c(O)c(I)c1)C(=O)O,inactive,–
C[C@@]12C(=O)OC(=O)[C@]1(C)C1CCC2O1,inactive,–
O=C(OCC(COC(=O)c1ccccc1)(COC(=O)c1ccccc1)COC(=O)c1ccccc1)c1ccccc1,inactive,–
C1=CCC(c2ccccc2)CC1 (stereo not given),inactive,–
COc1ccc(CCN(C)CCCC(C#N)(c2cc(OC)c(OC)c(OC)c2)C(C)C)cc1OC (stereo not given),inactive,–
CC1=CC(=O)CC(C)(C)C1=O,inactive,–
Fc1ccc([C@@H]2CCNC[C@H]2COc2ccc3c(c2)OCO3)cc1,inactive,–
C=C1CC[C@H](O)C/C1=C\C=C1/CCC[C@]2(C)[C@@H]([C@H](C)CCCC(C)C)CC[C@@H]12,inactive,–
C=CCn1c(=O)n([C@@H]2O[C@H](CO)[C@@H](O)[C@H]2O)c2nc(N)[nH]c(=O)c21,inactive,–
CN(C)CCN(Cc1ccc(Cl)cc1)c1ccccn1,inactive,–
CCC(=O)Nc1ccc(O)cc1,inactive,–
O=C(NCC1CN(c2ccc(N3CCOCC3=O)cc2)C(=O)O1)c1ccc(Cl)s1 (stereo not given),inactive,–
C=CC(=O)OCC(CO)(COCC(COC(=O)C=C)(COC(=O)C=C)COC(=O)C=C)COC(=O)C=C,inactive,–
CN1CCN(C2=Nc3ccccc3Sc3ccc(Cl)cc32)CC1,inactive,–
Cc1cc(=O)[nH]c(=O)[nH]1,inactive,–
Nc1cc(C(F)(F)F)ccc1S,inactive,–

# — PubChem BioAssay (Tox21)
